Here are results for 47 molecules from the antibiotic and cytotoxicity screens of Wong et al. (2023).

About 1,500 (3.8%) of roughly 39,000 compounds were called active. For the sample, actives were picked, then their nearest neighbours and some compounds at random.

This experiment relates to HSkMC (human skeletal muscle cells). Kind of experiment: cytotoxicity call (relative viability < 0.9). The settings on record: 10 µM.
`C[C@@H]1CN([C@H](C)CO)C(=O)c2cccc(NC(=O)Nc3ccc(C(F)(F)F)cc3)c2O[C@@H]1CN(C)Cc1ccc2c(c1)OCO2`: the cytotoxicity call was “inactive”. For `COc1ccc([Si](C)(C)[C@@H]2[C@@H](CC(=O)N3Cc4ccccc4C[C@H]3CO)O[C@]3(C(=O)N(Cc4ccc(N5CCC5=O)cc4)c4ccccc43)[C@H]2C)cc1`, the cytotoxicity call is “inactive”. The same measure for `C[C@@H]1CN([C@H](C)CO)C(=O)c2cc(NC(=O)Nc3ccc(C(F)(F)F)cc3)ccc2O[C@@H](C)CCCCO[C@H]1CN(C)Cc1ccc(Cl)c(Cl)c1`: “inactive”; for `CC(C)NC(=O)Nc1ccc2c(c1)CC(=O)N([C@@H](C)CO)C[C@H](C)[C@@H](CN(C)S(=O)(=O)c1ccc(Cl)cc1)O2`: “inactive”; for `COc1ccc(S(=O)(=O)Nc2ccc3c(c2)C(=O)N([C@H](C)CO)C[C@@H](C)[C@H](CN(C)Cc2ccc(-c4ccccc4)cc2)O3)cc1`: “inactive”.

With `N=c1ccn2c(n1)O[C@H]1[C@H](O)[C@@H](CO)O[C@H]12`, the cytotoxicity call was “active”. The value for `C[C@@H]1CN([C@@H](C)CO)C(=O)c2cccc(NC(=O)Nc3cccc4ccccc34)c2O[C@@H]1CN(C)S(=O)(=O)c1ccc(Cl)cc1` was “inactive”.

For `CCCN1C[C@H](C)[C@@H](O)[C@](C)(O)[C@@H](CC)OC(=O)[C@H](C)[C@@H](O[C@H]2C[C@@](C)(OC)[C@@H](O)[C@H](C)O2)[C@H](C)[C@@H](O[C@@H]2O[C@H](C)C[C@H](N(C)C)[C@H]2O)[C@](C)(O)C[C@H]1C`, the cytotoxicity call is “inactive”. The same measure for `C[C@H]1CN([C@@H](C)CO)C(=O)Cc2cc(NS(=O)(=O)c3ccc(F)cc3)ccc2O[C@H]1CN(C)Cc1ccc(Cl)c(Cl)c1`: “inactive”; for `O=C(C[C@H]1C[C@@H]2c3cc(NC(=O)Nc4ccccc4F)ccc3O[C@@H]2[C@H](CO)O1)NCc1ccc(Oc2ccccc2)cc1`: “active”; for `COc1ccc(-c2cnc3c(c2)C(=O)N([C@@H](C)CO)C[C@@H](C)[C@@H](CN(C)C(=O)Cc2cccnc2)O3)cc1`: “inactive”. The same measure for `CC(=CCC1=C(C)C(=O)c2ccccc2C1=O)CCCC(C)CCCC(C)CCCC(C)C` (stereo unspecified): “inactive”. The value for `C[C@@H]1CN([C@H](C)CO)C(=O)c2cc(NC(=O)C3CCCCC3)ccc2O[C@@H](C)CCCCO[C@H]1CN(C)S(=O)(=O)c1ccccc1` was “inactive”. With `C[C@@H]1CN([C@H](C)CO)C(=O)Cc2cc(NC(=O)Nc3ccccc3)ccc2O[C@@H]1CN(C)Cc1ccc(Oc2ccccc2)cc1`, the cytotoxicity call was “active”.

Take `C[C@@H]1CN([C@@H](C)CO)C(=O)c2cc(NC(=O)Nc3cccc4ccccc34)ccc2O[C@@H](C)CCCCO[C@@H]1CN(C)Cc1ccccc1`: the cytotoxicity call was “active”. `CC1CC2C3CC(F)C4=CC(=O)C=CC4(C)C3(F)C(O)CC2(C)C1(O)C(=O)COC(=O)C(C)(C)C` (stereo unspecified): the cytotoxicity call is “inactive”. The value for `C[C@H](CO)N1C[C@H](C)[C@@H](CN(C)C(=O)Nc2cccc3ccccc23)OCCCC[C@H](C)Oc2ccc(NC(=O)c3ccncc3)cc2C1=O` was “inactive”; that for `C[C@H]1CN([C@@H](C)CO)C(=O)c2cc(NC(=O)Nc3ccccc3)ccc2O[C@@H]1CN(C)Cc1ccc(Oc2ccccc2)cc1` was “inactive”; that for `C[C@@H]1CCCCO[C@@H](CN(C)Cc2ccc3c(c2)OCO3)[C@H](C)CN([C@@H](C)CO)C(=O)c2cc(NC(=O)Nc3cccc4ccccc34)ccc2O1` was “inactive”. Turning to `C[C@H]1CN([C@@H](C)CO)C(=O)Cc2cc(NC(=O)C3CCCCC3)ccc2O[C@H]1CN(C)C(=O)Nc1ccc(C(F)(F)F)cc1`, the cytotoxicity call is “inactive”. The value for `C[C@@H]1CN([C@H](C)CO)C(=O)c2cccc(NC(=O)Nc3ccccc3)c2O[C@@H]1CN(C)Cc1ccc(C(=O)Nc2ccccc2N)cc1` was “inactive”. The value for `Cc1noc(C)c1S(=O)(=O)Nc1ccc2c(c1)C(=O)N([C@H](C)CO)C[C@H](C)[C@H](CN(C)S(=O)(=O)c1cn(C)cn1)OCCCC[C@@H](C)O2` was “inactive”; that for `CC(C)N1C[C@H](C)[C@@H](CN(C)Cc2ccc(Oc3ccccc3)cc2)Oc2c(NC(=O)C3CCNCC3)cccc2C1=O` was “active”. The same measure for `C[C@@H]1CN([C@H](C)CO)C(=O)c2cccc(NC(=O)CCCCCC(=O)Nc3ccccc3N)c2O[C@H]1CN(C)C(=O)Nc1ccccc1`: “inactive”; for `CC1(C)CNCC(=O)NC1`: “inactive”.

With `COc1ccc(NC(=O)N(C)C[C@H]2Oc3ccc(NC(=O)Nc4cccc5ccccc45)cc3C(=O)N([C@@H](C)CO)C[C@H]2C)cc1`, the cytotoxicity call is “inactive”. On to `C[C@H](CO)N1C[C@H](C)[C@@H](CN(C)Cc2ccc(-c3ccccc3)cc2)Oc2ccc(NC(=O)Nc3ccc(C(F)(F)F)cc3)cc2C1=O`, for which the cytotoxicity call was “active”. The value for `C[C@H](CO)N1C[C@H](C)[C@H](CN(C)C(=O)Nc2ccc(F)cc2)Oc2c(NC(=O)Nc3cccc4ccccc34)cccc2C1=O` was “inactive”. The value for `C[C@@H]1CN([C@H](C)CO)S(=O)(=O)c2ccc(C3=CCCC3)cc2O[C@H]1CN(C)S(=O)(=O)c1cn(C)cn1` was “inactive”.

Consider `CCC(=O)N1C[C@]2(C1)CN([C@@H](CO)c1[nH]c3cc(ccc3c12)OC)S(=O)(=O)C`, for which the cytotoxicity call was “inactive”. The value for `C=CCNC(=O)[C@@H]1[C@H]2C(=O)O[C@H](c3ccccc3)[C@H](c3ccccc3)N2[C@H](c2ccccc2OCCO)[C@@]12C(=O)Nc1ccc(C#Cc3ccc(OC)cc3)cc12` was “inactive”; that for `COc1ccc(S(=O)(=O)Nc2ccc3c(c2)CC(=O)N([C@H](C)CO)C[C@H](C)[C@H](CN(C)Cc2ccc(Oc4ccccc4)cc2)O3)cc1` was “inactive”. In the case of `C[C@@H]1CCCCO[C@H](CN(C)Cc2ccc(C(F)(F)F)cc2)[C@@H](C)CN([C@@H](C)CO)C(=O)c2cc(NC(=O)Nc3ccc4c(c3)OCO4)ccc2O1`, the cytotoxicity call was “active”.

For the molecule `C[C@@H]1CCCCO[C@H](CN(C)Cc2ccncc2)[C@@H](C)CN([C@@H](C)CO)C(=O)c2cc(NC(=O)Nc3cccc4ccccc34)ccc2O1`, the cytotoxicity call was “inactive”. The value for `COc1ccc(CN(C)C[C@H]2OCCCC[C@@H](C)Oc3ccc(NC(=O)Nc4ccc(C(F)(F)F)cc4)cc3C(=O)N([C@H](C)CO)C[C@H]2C)cc1` was “active”; that for `C[C@H]1CCCCO[C@H](CN(C)C(=O)C2CCCCC2)[C@@H](C)CN([C@@H](C)CO)C(=O)c2cc(NC(=O)Nc3cccc4ccccc34)ccc2O1` was “inactive”; that for `CC(C)C(=O)Nc1cccc(Cl)c1` was “inactive”. In the case of `C=CCNC(=O)[C@H]1[C@@H]2C(=O)O[C@@H](c3ccccc3)[C@@H](c3ccccc3)N2[C@@H](c2ccccc2OCCO)[C@]12C(=O)Nc1ccc(C#CC3=CCCCC3)cc12`, the cytotoxicity call is “active”.

Regarding `Cc1cc(C(=O)Nc2cccc3c2O[C@@H](CN(C)C(=O)Nc2ccccc2)[C@@H](C)CN([C@@H](C)CO)C3=O)n(C)n1`, the cytotoxicity call is “inactive”. The value for `CO[C@@H]1CN(C)C(=O)c2ccc(NC(=O)C3CCOCC3)cc2OC[C@@H](C)N(C(=O)C2CCOCC2)C[C@H]1C` was “inactive”. As to `C[C@@H]1CCCCO[C@@H](CN(C)CC2CC2)[C@H](C)CN([C@@H](C)CO)C(=O)c2cc(NC(=O)Nc3cccc4ccccc34)ccc2O1`, the cytotoxicity call was “inactive”.

Take `COc1ccccc1C#Cc1ccc2c(c1)O[C@@H](CN(C)Cc1cncnc1)[C@H](C)CN([C@@H](C)CO)S2(=O)=O`: the cytotoxicity call was “active”.

`C[C@@H]1CN([C@@H](C)CO)C(=O)c2cc(NC(=O)CCC(F)(F)F)ccc2O[C@@H](C)CCCCO[C@@H]1CN(C)C(=O)CCC(F)(F)F`: the cytotoxicity call is “inactive”. The value for `COc1cccc(S(=O)(=O)N(C)C[C@H]2Oc3cc(Br)ccc3S(=O)(=O)N([C@@H](C)CO)C[C@H]2C)c1` was “inactive”; that for `COc1ccc(S(=O)(=O)Nc2ccc3c(c2)C(=O)N([C@H](C)CO)C[C@H](C)[C@H](CN(C)C(=O)Nc2c(C)noc2C)OCCCC[C@H](C)O3)cc1` was “inactive”; that for `C[C@@H]1CN([C@@H](C)CO)S(=O)(=O)c2ccc(-c3cccnc3)cc2O[C@@H]1CN(C)C(=O)NC1CCCC1` was “inactive”.

`CN(C)CCCNC(=O)C[C@H]1C=C[C@@H](NS(=O)(=O)c2ccccc2)[C@@H](CO)O1`: the cytotoxicity call is “inactive”.
